Compounds without any hit were thinned out: in the full panel of roughly 79,000, 15% have a hit. Unmarked numbers belong to inactive results. Calls of active or inactive are those of the source. No stated cut-off is given here; in the data, active means growth inhibition above about 70%; inactive means the rest.
Assays:
[1] = NCI Yeast Anticancer Drug Screen. Data for the rad50 strain (AID 155);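 further: 0% = growth of vehicle-only cultures of the same strain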; settings: S. cerevisiae rad50 strain growth inhibition; at 50.0 µM; stronger effect = higher value
How it was run: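 Cells are treated with compound, grown, and their growth is then scored against vehicle-only cultures of the same repair-deficient yeast strain.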

[2] = NCI Yeast Anticancer Drug Screen. Data for the mec2-1 strain (AID 157); settings: S. cerevisiae mec2-1 strain, at 50.0 µM, stronger effect = higher value
How it was run: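 Vehicle-treated cultures served as reference for growth inhibition of compound-exposed mec2-1 yeast.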

[3] = NCI Yeast Anticancer Drug Screen. Data for the sgs1 mgt1 strain (AID 161);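 further: 0% = growth of cultures given vehicle only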; settings: S. cerevisiae sgs1 mgt1 strain, at 50.0 µM, stronger effect = higher value
How it was run: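 Mutant yeast exposed to compound; growth scored against vehicle-only wells.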

[4] = NCI Yeast Anticancer Drug Screen. Data for the cln2 rad14 strain (AID 165);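 further: 0% = growth equal to vehicle treated cultures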; settings: S. cerevisiae cln2 rad14 strain, at 50.0 µM, stronger effect = higher value
How it was run: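 Each compound was tested on cln2 rad14 yeast. Inhibition of growth was calculated against vehicle-exposed controls.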

[5] = NCI Yeast Anticancer Drug Screen. Data for the bub3 strain (AID 167); settings: S. cerevisiae bub3 mutant strain, at 50.0 µM, stronger effect = higher value
How it was run: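 Part of a panel of yeast mutants defective in DNA damage repair or cell cycle regulation. Each strain is grown with compound, and inhibition is calculated relative to solvent-treated cultures.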

[6] = NCI Yeast Anticancer Drug Screen. Data for the mlh1 rad18 strain (AID 175); settings: S. cerevisiae mlh1 rad18 strain growth inhibition; at 50.0 µM; stronger effect = higher value
How it was run: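 Vehicle-treated cultures served as the reference for growth inhibition in a yeast strain carrying DNA damage repair alterations exposed to each compound.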

Row | Structure (SMILES) | growth inhibition [1] [%] | growth inhibition [2] [%] | growth inhibition [3] | growth inhibition [4] [%] | growth inhibition [5] [%] | growth inhibition [6] [%]
1 | CCC1C(=O)N(C)c2ccccc21 (centres undefined) | -2.15 | -9.6 | -10.1% | 1.55 | -19.3 | 13.2
2 | Cc1cc(C)c(C(C=O)c2ccccc2)c(C)c1 (centres undefined) | 18.6 | 2.85 | 10.3% | 17.9 | 6.25 | 4.45
3 | C=CC(C)C1C(C)C(Cl)CC(Cl)C1OC(=O)c1ccccc1 (centres undefined) | 14.1 | -0.65 | 10.7% | -2.3 | 17.8 | -11.3
4 | OCc1c(CO)c2cccn2c2c1cnn2-c1ccccc1 | 11.3 | 1.45 | 23.9% | -64.9 | -8.2 | 11.2
5 | CC(=O)Nc1ccc[n+](CC(=O)c2ccc(F)cc2)c1 | -8.95 | 0.85 | 4.35% | -42.6 | -5.45 | 8.65
6 | C=CCC1=C2CCCCC2CCC1=O (centres undefined) | -5.7 | -27.8 | -15.9% | 3.3 | -11 | 4.95
7 | COc1ccc(C(O)c2ncccc2C)cc1OC (centres undefined) | -0.3 | 31.3 | 20.1% | -9.35 | 24.8 | 22.3
8 | CN(C(=O)c1ccc(Cl)c(Cl)c1)C(c1ccco1)P(=O)(c1ccccc1)c1ccccc1 (centres undefined) | 54 | 46.2 | 78.4% (active) | 17.2 | 50.4 | 45.9
9 | N#Cc1c(-c2ccc(Cl)cc2)cn2c1[nH]c(=O)c1cc(Br)ccc12 | 6.45 | 0.95 | -18.4% | -12.6 | -3.4 | 14.4
10 | O=c1oc2ncccc2n1Cc1ccc([N+](=O)[O-])cc1 | -14.7 | -22 | 1.25% | 20.8 | -1.15 | 19.6
11 | O=C(NC(=O)c1cc(-c2ccccc2)n[nH]1)c1ccccc1 | -71.5 | -10.1 | -14.4% | -6.3 | -20.4 | -10.8
12 | Cc1cc(S(=O)(=O)Nc2nc3ccccc3[nH]2)c(S)cc1Cl | 19.9 | 13.2 | 23.9% | 23.4 | 5.55 | 40.6
13 | COC(=O)C(=O)C1CCc2c(C(=O)OC)nc3[nH]n(-c4ccccc4)c(=O)c3c21 (centres undefined) | 12.1 | -14.3 | 4.2% | -30.2 | 25.1 | 0.25
14 | CCCCCCC(=O)OCC | 16.3 | -3.4 | -4.7% | 0.9 | 12.9 | 14.2
15 | CC(=O)Oc1cc(O)oc(=O)c1 | 33 | -14.8 | 21.1% | 19.3 | 11.3 | 13.1
16 | Cc1cc(C)n(C2OC(CO)C(O)C(O)C2O)c(=S)c1C#N (centres undefined) | 21.1 | 14.8 | 29.6% | 5.4 | 8.4 | 35.4
17 | CCOC(=O)N1CCCCC1 | -3.1 | 5 | 3.05% | -16.1 | -3.3 | 5.95
18 | COc1ccc(OC)c(/C=C/c2ccccc2)c1 | 0.5 | -29.1 | 8.25% | -24.8 | 1.6 | -14.9
19 | CCCC(=O)N[C@H]1C2C3CC4C5CC(C42)C1(C)C53 (some centres undefined) | -5.3 | -17.4 | 3.8% | 10.3 | 7.25 | -17.2
20 | Nc1ccc2ncc(NCc3ccc(F)cc3)nc2c1 | -4 | -25.9 | -25.6% | 18.1 | 3.4 | 5.15

Row | Structure (SMILES) | growth inhibition [1] [%] | growth inhibition [2] [%] | growth inhibition [3] | growth inhibition [4] [%] | growth inhibition [5] [%] | growth inhibition [6] [%]
21 | CC(C)c1nnc(NC(=O)CSC(=S)N2CCOCC2)s1 | -23.9 | -18.1 | -5.95% | -51.9 | -16.6 | -2.25
22 | Cn1c(-c2ccccc2)nc(-c2ccccc2)[n+]1[O-] | 8.75 | -0.55 | 1.85% | 9.8 | 0.6 | 28.6
23 | CC(O)CNC(=O)C(C)O (centres undefined) | 11.8 | -27.6 | -25.8% | -5.45 | 8.25 | 7.6
24 | Fc1ccc2nncc(SCc3ccc(Cl)cc3)c2c1 | -4.1 | 2.25 | 4% | -22.4 | 4.85 | -0.65
25 | c1ccc(COCCc2ccccn2)cc1 | -5.3 | -19.9 | -3.85% | -26.1 | -22.2 | -20.4
26 | C[n+]1cccc(/C=C/c2ccc3cccc(O)c3n2)c1 | 4 | -3.75 | -12.7% | -2.65 | -42.4 | 8.35
27 | CC1CC(C)SC(C)S1 (centres undefined) | -30.6 | -7.95 | -10.1% | -87.4 | -2.7 | -14.8
28 | Cn1cnc2ncnc(Oc3ccc(Cl)cc3)c21 | -13.5 | -10.3 | -2.95% | 4.45 | -27.1 | -14.1
29 | C=CC1CC(NC(=O)OC)C(=O)O1 (centres undefined) | 1.05 | 5.2 | 8.45% | -38.1 | 14.3 | -3.25
30 | COc1ccc2nc(C(C)(O)c3ccccc3)ccc2c1 (centres undefined) | -1.6 | -8.15 | 6% | -6.85 | 2.65 | -29.1
31 | OCC1CCCCCCCCCC1 | 36.3 | -10.7 | 29.8% | 25.1 | 20.1 | 44.5
32 | O=C1[C@@H]2[C@@H](c3ccccc3)[C@]2(Cl)C(=O)[C@H]2[C@H](c3ccccc3)[C@@]12Cl | 6.9 | 4.15 | 1.1% | 8.75 | 3.8 | 32.8
33 | COc1ccc(/C=N/NC(=O)c2ccc(N)cc2)c(OC)c1 | 5.7 | 9.4 | 10% | -0.9 | 14.2 | 13
34 | CC1(C)OC2C(CNS(C)(=O)=O)OC(n3cnc4c(N)ncnc43)C2O1 (centres undefined) | -3.05 | -4.55 | -12.1% | -4.75 | 7.45 | -13.2
35 | CC1(C)C2CCC(OC(=O)c3ccc([N+](=O)[O-])cc3)C1C2 (centres undefined) | 7.25 | -5.15 | 3.5% | -8.1 | 9.95 | -20.8
36 | O=C(COc1ccccc1)NCc1ccc(Cl)cc1 | 2.4 | 2.05 | 5.8% | 7.15 | 26.9 | 21.9
37 | c1ccc(-c2nnsc2-c2ccccc2)cc1 | 17.5 | -4.35 | 27.6% | 10.8 | -3.9 | 20.4
38 | Cc1cc(Br)cc2c1NC(=O)C(C)C2C (centres undefined) | -2.95 | 12.7 | -24.6% | -8.95 | -3.35 | 1.1
39 | Oc1cc(CN2CCOCC2)c(O)c(CN2CCOCC2)c1 | 14.7 | 8.95 | 21.1% | 20 | 7.7 | 24.6
